Results as given in PubChem BioAssay AID463173 (ICCB-Longwood Screening Facility, Harvard Medical School, 2010).
Among all 52,000 compounds or so, about 1,700 (3.3%) were called active. What follows is part of a selection rich in actives, with near analogues and random picks from the rest. Unmarked numbers belong to inactive results. Cut-off read from the data, not from the text of the source: active = survival mostly below about 52% (no sharp cut-off); inactive = mostly above about 56%.

Tested on: Wild type
Test: growth inhibition of S. aureus wild type versus tarO mutant, primary screen, teichoic acid synthesis inhibitors, RN4220, OD600 (AID 463173)
Conditions: S. aureus RN4220 wild type/DeltatarO growth, OD600, 18 h, stronger effect = lower value, screened at 18.75 µg/mL (by protocol)

SMILES | survival
CCCOc1ccc(C(=O)Nc2sc3c(c2C(=O)OCC)CCCCC3)cc1 | 27%
CCCn1c(NCc2ccc(N(CC)CC)cc2)nc2ccccc21 | 0% (active)
CCOC(=O)Cn1c(=O)n(CC2CCCO2)c2nc(-c3ccc(OCC)cc3)nc(C(N)=O)c21 (configuration not stated) | -4% (active)
CC1=C(C(=O)NCc2cccc(F)c2)C2(CCCCC2)OC1=O | 10% (active)
Clc1ccccc1-c1nnc(-c2ccccc2CNc2ccc(Br)cc2)o1 | 91%
COc1cccc(COC(=O)c2nn(-c3ccccc3)nc2N)c1 | 24%
CCOc1ccc(CNC(=O)c2cnc3sc(N(CC)CC)nn3c2=O)cc1 | 75%
COc1cccc(C2C=C(c3ccc(C)cc3)Nc3c(C(=O)Nc4ccc(F)cc4)cnn32)c1OC (configuration not stated) | -3% (active)
Cc1ccc(C(c2sc3nc(-c4ccco4)nn3c2O)N2CCC3(CC2)OCCO3)cc1 (configuration not stated) | 70%
CCOC(=O)c1scc(-c2ccc(C)cc2)c1S(=O)(=O)Nc1cc(OC)ccc1OC | 76%
COc1ccc(CNCCSc2nnnn2-c2ccccc2)cc1 | 83%
O=C(CSc1nc2ccccc2nc1Cc1ccc(Cl)cc1)NCCc1ccccc1 | 69%
CCOC(=O)c1ccc(NC(=O)Cn2cc(C(=O)c3ccc(CC)cc3)c(=O)c3ccc(C)nc32)cc1 | 143%
CCC(C)NC(=O)Cn1c(=O)n(CC2CCC(C(=O)NC)CC2)c(=O)c2sccc21 (configuration not stated) | 70%
CCOCCCn1c(SCC(=O)OCC)nc2c(sc3ccccc32)c1=O | 136%
COc1ccc(CNC(=O)CSc2n[nH]c(-c3ccc(OC)cc3)n2)cc1 | -6% (active)
Brc1cccc(-c2nn(-c3ccccc3)c3c2cnc2cc4c(cc23)OCO4)c1 | 86%
COc1ccc(CC2C(=O)Nc3ccc(Br)cc32)cc1OC (configuration not stated) | 75%
Cc1ccc(S(=O)(=O)NCC(c2ccc(N(C)C)cc2)N2CCCC2)cc1 (configuration not stated) | 88%

SMILES | survival
Cc1ccc(-n2nc(CO)c(C(=O)NCCC(C)C)n2)cc1C | 116%
Oc1ccc(NCc2ccccc2OCc2ccccc2Cl)cc1 | 82%
CCC(Oc1ccccc1)C(=O)Nc1cc(-c2cccc(C)c2)nn1-c1ccccc1 (configuration not stated) | 89%
COc1ccc(N2C(=O)CSC23C(=O)N(Cc2ccc(C)cc2)c2ccccc23)cc1Cl (configuration not stated) | 135%
COC(=O)c1cc2oc(C)cc2n1CC(=O)Nc1cc(Cl)ccc1OC | 88%
Cc1ccc(-c2ccc(=O)n(CC(=O)NCCc3ccccc3)n2)cc1 | 65%
Cc1ccc(-n2ncc3c(N4CCN(c5ccccc5)CC4)ncnc32)cc1C | 69%
COc1ccc(C2=CC(c3cccc(C)c3)n3nnnc3N2)cc1 (configuration not stated) | 71%
Cc1ccc(CNC(=O)c2ccc(CSCc3ccccc3Cl)o2)cc1 | 49%
CCOC(=O)CC(NC(=O)c1cc2c(=O)n3cccc(C)c3nc2s1)c1ccc(OCC(C)C)c(OC)c1 (configuration not stated) | 77%
CCOC(=O)c1nc(Nc2cccc(C)c2)c2ccccc2n1 | 83%
COCCNC(=O)CCCn1c(SCC(=O)Nc2ccc(F)cc2)nc2c(sc3ccccc32)c1=O | 103%
CN1CCN(C(=O)/C=C\C(=O)O)CC1 | 122%
Cc1cc(C)cc(NC(=O)CCCn2c3ccccc3c(=O)c3ccccc32)c1 | 69%
CC(C)c1ccc2oc(-c3ccc(NC(=O)c4cc5ccccc5o4)cc3)nc2c1 | 61%
CN(C)C(=O)c1ccc(S(=O)(=O)NCc2ccc(Cl)cc2)s1 | 123%
CCc1ccc(NCc2cccn2-c2nnc(N3CCCCCC3)s2)cc1 | -1% (active)
CCOC(=O)c1c(-c2ccccc2)oc2ccc(NS(=O)(=O)c3ccc(OC)cc3)cc12 | 66%
Cc1ccc(NC(=O)Cn2cc3c(n2)CCCC3)c(Cl)c1 | 93%

SMILES | survival
CCn1c(C(=O)NCc2ccc(OC)cc2)cc2sc(Cl)cc21 | 37%
CC(C)C(NS(=O)(=O)c1cccc2cccnc12)C(=O)Nc1ccc(OC(F)(F)F)cc1 (configuration not stated) | 100%
COc1ccc(-c2nc(SCC(=O)N3CCN(c4ccc(F)cc4)CC3)n[nH]2)cc1 | 85%
Cc1ccc2c(c1)-c1ncc(C(=O)c3ccccc3O)cc1CO2 | -7% (active)
Cc1ccc(NC(c2cccc(Cl)c2)c2nnc(-c3ccccc3)o2)cc1F (configuration not stated) | 90%
CCCc1nc(C(C#N)c2ccc(F)cc2)c2nnn(Cc3ccccc3)c2n1 (configuration not stated) | 109%
COC(=O)c1ccc([C@@H]2Nc3c(OC)ccc(C)c3[C@@H]3C=CC[C@@H]32)cc1 | 77%
Cc1nn(C)c(C)c1CCNC(=O)Nc1ccccc1C(F)(F)F | 1% (active)
CC(=O)c1cc2c(cc1N/C(=N/S(=O)(=O)c1ccccc1)c1ccc(Cl)cc1)OCO2 | -2% (active)
CCCCN(C)CCCNC(=O)c1cc(-c2cccnc2)nc2ccccc12 | 77%
CC1C(=O)N2CCCc3cc(S(=O)(=O)N4CCC(C(N)=O)CC4)cc1c32 (configuration not stated) | -3% (active)
Cc1ccc(S(=O)(=O)C2(C(=O)Nc3ccc(C(C)C)cc3)CC2)cc1 | 64%
CC(=O)N1CCc2cc(Br)cc(S(=O)(=O)CCC(=O)N3CCN(c4cccc(C)c4C)CC3)c21 | 77%
CC(Nc1ccc(-c2nc(-c3ccncc3)no2)cc1[N+](=O)[O-])c1ccccc1 (configuration not stated) | 87%
Clc1ccccc1CN1CCN(Cc2ccco2)CC1 | 101%
CCOc1ccccc1CNC(=O)c1ccc2c(c1)N(Cc1ccc(C)cc1)CCS2 | 79%
O=C(CSc1nnc(-c2cccs2)o1)Nc1cccc(C(F)(F)F)c1 | 71%
CC(=O)c1cccc(Nc2nc(-c3cccc(C)c3)nc3ccccc23)c1 | 31%
CCC(Sc1nncn2c1cc1occc12)C(=O)Nc1ccc(C)c(Cl)c1 (configuration not stated) | 44%
